Screening data as filed in PubChem BioAssay.
NPR2 activator – human GC-B receptor activators, primary screen, HEK293 GC-B cells, cGMP TR-FRET, EC30 CNP. 370,000 tested, 0.11% active. 0% at EC30 CNP, 100% saturating CNP. activation, % at 10 µM. Atrial natriuretic peptide receptor 2 (Homo sapiens), P20594;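 active = activation at 10 µM reaching about 35% in either raw or pattern-adjusted values, limit read from the data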
Neddylation inh – inhibitors of cullin neddylation, primary screen, biochemical, TR-FRET, uHTS, NAE and Ubc12; inhibition, % at 25 µM; 360,000 tested, 0.58% active; AID 651699, 2012; in the data active = inhibition above about 36%
A3A deaminase – APOBEC3A ssDNA deaminase inhibitors, primary screen, selectivity assay for APOBEC3G inhibitor project, biochemical, FAM/TAMRA oligo cleavage fluorescence; inhibition, % at 20 µM; 330,000 tested, 0.41% active; recombinant A3A, FAM/TAMRA ssDNA deamination fluorescence; DNA dC->dU-editing enzyme APOBEC-3A (Homo sapiens), P31941; AID 493011, 2011;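 active = at least 40% inhibition at 20 µM here, with at most 30% in a related deaminase screen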;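 also: plate controls were A3A with DMSO for no effect and wells lacking A3A enzyme for full effect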
APOBEC3G inh – APOBEC3G DNA deaminase inhibitors, primary screen, biochemical, fluorescence, single-stranded DNA substrate, uHTS. DNA dC->dU-editing enzyme APOBEC-3G (Homo sapiens), Q9HC16. recombinant A3G, ssDNA deamination FAM/TAMRA fluorescence. inhibition, % at 20 µM. 330,000 tested, 0.28% active. AID 493012, 2011;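 active = inhibition of at least 40% at 20 µM, with no more than 30% in the related APOBEC3A deaminase screen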;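 also: plate controls were DMSO wells with A3G for no effect and wells lacking A3G enzyme for full effect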
GC-A act – GC-A stimulated cGMP production enhancers – HEK293 GC-A cells, cGMP TR-FRET, EC30 ANP, primary screen. 370,000 tested, 0.14% active. activation, % at 10 µM. 0% at EC30 ANP, 100% saturating ANP; in the data active = activation above about 40%
PfG6PD inh – PfG6PD enzyme inhibitors, primary screen, biochemical, fluorescence intensity, uHTS | inhibition, % at 20 µM | glucose-6-phosphate dehydrogenase-6-phosphogluconolactonase (Plasmodium falciparum 3D7) | PfGluPho enzyme, NADPH resazurin-diaphorase fluorescence | 350,000 tested, 0.78% active | AID 504690, 2011;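 active = inhibition reaching at least a set limit at 20 µM in the primary screen, cut at about 59% in these data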;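 also: 0% = DMSO wells with substrate and 100% = DMSO wells lacking glucose-6-phosphate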
APOBEC3A confirm – APOBEC3A deaminase inhibitors, retest, confirmation, selectivity assay for APOBEC3G inhibitor project, biochemical, single concentration, fluorescence readout; shares compounds with A3A deaminase; recombinant A3A, ssDNA deaminase UDG fluorescence assay; inhibition, % at 20 µM; 1,400 tested, 63% active; AID 493151, 2011;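 active = inhibition reaching a set limit, 80% of the first screen's cutoff, at 20 µM in any replicate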;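 also: plate controls were DMSO wells with A3A for no effect and wells lacking A3A enzyme for full effect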
UDG ctr A3A – E. coli UDG inhibitors, confirmation, counter-screen for APOBEC3A inhibitor project, biochemical, single concentration, fluorescence, FAM/TAMRA oligo; 1,000 tested, under 10 active; UDG counterscreen, FAM/TAMRA uracil oligo fluorescence; shares compounds with A3A deaminase; inhibition, % at 20 µM; call rule not given here
Active calls of the source: *; . = no result given. The list is not random: actives were taken first. Their share in the collection is about 2%.

SMILES	NPR2 activator	Neddylation inh	A3A deaminase	APOBEC3G inh	GC-A act	PfG6PD inh	APOBEC3A confirm	UDG ctr A3A
O=c1[nH]c(C2C3CC4CC(C3)CC2C4)nc2ccccc12 (configuration not stated)	2	-5	49*	-4	-5	-13	-10	-2
CC(C)c1ccc(C(=O)Nc2nnc(S(=O)(=O)N3CCCCC3)s2)cc1	1	-23	-3	-5	3	-20	.	.
O=C(/C=C/c1ccccc1)OCCCCN=C1NS(=O)(=O)c2ccccc21	-7	-9	83*	2	-7	4	3	.
O=C(Cc1c[nH]c2ccccc12)N1CCN(S(=O)(=O)c2ccc(Cl)cc2)CC1	-5	15	40*	0	-6	-1	0	.
COc1cccc(OCCn2cc(C(C)=O)c3ccccc32)c1	-2	5	48*	7	-7	19	14	.
COC(=O)[C@]12C[C@H](CC(=O)N3CCCCC3)C(=O)N(CCC3=CCCCC3)C1=C[C@H](C1CCCC1)O[C@@H]2C	5	.	.	.	-2	.	.	.
CCc1nc(CNC(=O)c2cc(OC)c(OC)c(OC)c2)no1	-1	-2	48*	20	-3	-8	73*	-2
Brc1ccccc1Cn1nnc(-c2ccc(N3CCOCC3)cc2)n1	-8	.	.	.	-1	.	.	.
O=C(COC(=O)Cc1cccc(C(F)(F)F)c1)Nc1cccc2ccccc12	4	3	41*	-6	-4	11	6	4
c1nc(NCC2CCOC2)c2cc(-c3ccc4c(c3)OCO4)ccc2n1 (configuration not stated)	2	.	.	.	4	.	.	.
CCC(NC(=O)c1ccc([N+](=O)[O-])cc1[N+](=O)[O-])c1ccccc1 (configuration not stated)	-4	-38	1	-2	2	-16	.	.
CCN(C(=O)COc1nc(C)cc(C)c1C#N)c1ccccc1	-3	-2	59*	10	0	-9	5	.
COc1ccc(C(=O)OCCN2CCN(C3CN(Cc4cn(Cc5cccc(C)c5)nn4)S(=O)(=O)C3)CC2)cc1OC (configuration not stated)	-2	.	.	.	-1	.	.	.
S=c1[nH]nc(-c2cc(-c3ccccc3)n[nH]2)n1/N=C/c1ccccc1	-12	12	-4	18	-3	29	.	.
Cc1sc2nc(COC(=O)CNC(=O)c3cc(F)ccc3F)[nH]c(=O)c2c1C	-8	.	.	.	0	.	.	.
COc1ccc(NC(=O)CSc2nc3ccsc3c(=O)n2Cc2ccccn2)c(OC)c1	3	3	43*	-3	0	-15	6	0
O=S(=O)(CC1NCc2cc(F)ccc21)NCc1ccc(F)cc1 (configuration not stated)	-3	.	.	.	-1	.	.	.
COc1ccc2[nH]c3c(c2c1)CCN[C@]31C(=O)N(C)c2ccc(Br)cc21	0	.	.	.	-2	.	.	.
COc1ccc2[nH]c(O)c(N=O)c2c1	-3	-24	54*	26	-3	-1	53*	2
Nc1c2c(nc3sc4c(c13)CCCCC4)CCCCC2	8	-10	3	-3	3	20	.	.
